Each structure is given as a SMILES string. Entries with a potency or affinity are not part of this list. Active and inactive are the calls of the source. How the calls were made is not given here.

This test is described as follows: single-agent growth inhibition of C. albicans, dose response, counter-screen for antifungal drug resistance project, C. albicans CaCi-2, dry powder (AID 488802). The following applies: C. albicans CaCi-2 (fluconazole-resistant clinical isolate) growth, no fluconazole, Alamar Blue, 48 h; series mostly up to 26 µM. In general terms: Counterscreens check selectivity or assay interference.
Take `O=C(O)c1c2ccccc2nn1Cc1ccc(Cl)cc1`: the compound was classed as inactive.
Consider `O=C(Cn1c2ccccc2c2nc3n(c(=O)c21)CCS3)NCCc1ccc(Cl)cc1`, for which the call was inactive.
Consider `COC(=O)Cn1nc(C)c2ccccc21`, for which the compound was called inactive.
For `CNC(=O)Cn1nc(-c2ccccc2)c2ccccc21`, the compound was called inactive.
Take `c1ccc(-c2n[nH]c3ccccc23)cc1`: the outcome was inactive.
As to `CCOC(=O)c1c2ccccc2nn1Cc1ccc(Cl)cc1`, the result was inactive.
On to `O=C(Cn1nc(-c2ccccc2)c2ccccc21)N1CCc2ccccc2C1`, for which the outcome was inactive.
Turning to `COc1ccc2c(c1)c1nc3n(c(=O)c1n2CC(=O)N1CCC(C)CC1)CCS3`, the activity change, negative = inhibition was 13.5% [at 2.6 µM] (inactive).
As to `O=C(c1ccc(Cl)cc1)N1CCN(c2cc(C(F)(F)F)nc3ccccc23)CC1`, the compound was called inactive.
As for `O=c1c2[nH]c3ccccc3c2nc2n1CCS2`, the compound was classed as inactive.
Turning to `O=C(c1csc2ccccc12)N1CCN(c2ccnc3cc(Cl)ccc23)CC1`, the outcome was inactive.
Consider `COC(=O)Cn1nc(-c2ccc(Cl)cc2)c2ccccc21`, for which the compound was classed as inactive.
As for `O=S(=O)(c1ccc(Cl)cc1)N1CCN(c2ccnc3cc(Cl)ccc23)CC1`, the compound was called inactive.
Regarding `O=C(c1ccccc1)N1CCN(c2ccnc3cc(Cl)ccc23)CC1`, the compound was classed as inactive.
Consider `COc1ccc(OC)c2c(C)cc(N3CCN(C(=O)c4ccc(Cl)cc4)CC3)nc12`, for which the call was inactive.
The same measure, in the same setting: with `O=C(Nc1ccc(C(F)(F)F)cc1)N1CCN(c2ccnc3cc(Cl)ccc23)CC1` the entry was “inactive”; with `COC(=O)Cn1nc(-c2ccccc2)c2ccccc21`, “inactive”; with `O=C(c1cccs1)N1CCN(c2ccnc3cc(Cl)ccc23)CC1`, “inactive”.
Still for that read-out and setting: with `O=C(c1ccc(Cl)cc1)N1CCN(c2ccc(Cl)cc2)CC1` the entry was “inactive”.
Regarding `O=C(Cn1c2ccccc2c2nc3n(c(=O)c21)CCCS3)c1ccc(F)cc1`, the outcome was inactive.
Same read-out and setting: with `CC1CCN(C(=O)Cn2c3ccc(F)cc3c3nc4n(c(=O)c32)CCCS4)CC1` the entry was “inactive”; with `O=C(O)c1nn(Cc2ccc(Cl)cc2)c2ccccc12`, “inactive”; with `COC(=O)Cn1nc(-c2ccccc2)c2cc(Cl)ccc21`, “inactive”.
In the case of `CCN(CC)C(=O)Cn1c2ccccc2c2nc3n(c(=O)c21)CCS3`, the outcome was inactive.
As to `O=C(c1ccc(Cl)cc1)N1CCN(c2ccccn2)CC1`, the outcome was inactive.
Turning to `CCCNC(=O)Cn1nc(-c2ccccc2)c2ccccc21`, the call was inactive.
As to `COc1ccc2c(c1)c1nc3n(c(=O)c1n2CC(=O)N1CCC(Cc2ccccc2)CC1)CCS3`, the compound was classed as inactive.
As to `O=C(Cn1c2ccccc2c2nc3n(c(=O)c21)CCS3)N1CCCC1`, the compound was classed as inactive.
For `O=C(Cn1nc(C(=O)N2CCCCC2)c2ccccc21)N1CCOCC1`, the outcome was inactive.
For `COC(=O)Cn1nc(-c2ccc(C)cc2)c2ccccc21`, the compound was called inactive.
In the case of `O=C(C1CC1)N1CCN(c2ccnc3cc(Cl)ccc23)CC1`, the compound was classed as inactive.
Turning to `O=C(Cn1nc(-c2ccccc2)c2ccccc21)NCc1ccc(Cl)cc1`, the result was inactive.
On to `CCOC(=O)c1nn(Cc2ccc(Cl)cc2)c2ccccc12`, for which the outcome was inactive.
Same read-out and setting: with `CCCCNC(=O)N1CCN(c2ccnc3cc(Cl)ccc23)CC1` the entry was “inactive”.
For `O=C(Cn1nc(-c2ccccc2)c2cc(Cl)ccc21)N1CCOCC1`, the outcome was inactive.

The record behind these values is PubChem BioAssay AID488802 (Broad Institute, 2010).
